Source: ChEMBL document CHEMBL3988442, “University of Dundee, Small-Polar-MMV Screening Library” (2021)

molecular target: T1, Tyrosyl-tRNA synthetase, putative (Trypanosoma cruzi (strain CL Brener)) (UniProt Q4DSP6); assay: Trypanosoma cruzi tyrosyl tRNA synthetase (TcYRS) _High Tyrosine SOP; assay type: functional; set-up: scale not given: in the data most compounds retested in dose-response had high values; settings: 30 µM
T1 sequence (whole entry): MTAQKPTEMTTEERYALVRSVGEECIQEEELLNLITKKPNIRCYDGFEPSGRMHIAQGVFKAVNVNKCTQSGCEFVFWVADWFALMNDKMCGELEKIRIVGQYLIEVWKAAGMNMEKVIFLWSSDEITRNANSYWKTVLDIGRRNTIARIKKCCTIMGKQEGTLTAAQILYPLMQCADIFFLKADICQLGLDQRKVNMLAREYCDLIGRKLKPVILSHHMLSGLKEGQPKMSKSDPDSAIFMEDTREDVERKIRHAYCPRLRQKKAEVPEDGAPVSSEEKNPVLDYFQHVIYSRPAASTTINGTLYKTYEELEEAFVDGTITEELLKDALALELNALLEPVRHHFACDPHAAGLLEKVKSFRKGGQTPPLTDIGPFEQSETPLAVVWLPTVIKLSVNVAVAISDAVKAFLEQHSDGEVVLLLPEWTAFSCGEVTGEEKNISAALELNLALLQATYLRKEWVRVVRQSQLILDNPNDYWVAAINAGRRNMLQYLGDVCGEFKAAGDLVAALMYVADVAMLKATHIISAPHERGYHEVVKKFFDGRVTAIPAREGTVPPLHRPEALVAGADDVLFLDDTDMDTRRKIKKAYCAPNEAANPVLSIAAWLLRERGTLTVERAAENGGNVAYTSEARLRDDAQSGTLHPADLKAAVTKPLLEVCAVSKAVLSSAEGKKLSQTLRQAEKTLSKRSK

SMILES	Percent Effect [%]
Cn1c(NCC(O)c2ccc(F)cc2F)c(C#N)c(=O)n(C)c1=O (centres undefined)	5.42
CC(CNC(=O)N1CCSCC1)Cc1cccs1 (centres undefined)	4.95
NC(=O)COc1cccc(C(=O)N2CCCC(n3ccnc3)C2)c1 (centres undefined)	1.98
CCC(O)CNC(=O)c1coc(COc2ccc3sc(C)nc3c2)n1 (centres undefined)	-1.07
CCNC(=O)N1CCC2(C1)c1ccccc1S(=O)(=O)N2CCC(C)C (centres undefined)	1.04
Cc1ccc(C(CNCc2cnn(C(C)C)c2)N2CCOCC2)s1 (centres undefined)	4.95
COc1cccc(C(=O)Nc2cc(CC(C)C)nn2C)c1	4.85
Cc1cc(F)ccc1CN1CCCC2(C1)OCCO2	2.97
CCN(Cc1ccco1)C(=O)Nc1cc(C(F)(F)F)c[nH]c1=O	4.43
O=C(c1ccccc1OCC1CC1)N1CCCC(n2ccnc2)C1 (centres undefined)	2.08
Cn1nc(CNC(=O)NCc2ccc(Cl)cc2)c2c1CCOC2	0
O=C(NCC(Cc1cccc(F)c1)N1CCCC1=O)c1ccccc1 (centres undefined)	1.07
CSCC(C)(O)CNC(=O)c1ccc(Br)cc1F (centres undefined)	3.23
CCN1CCC(c2nc3ccc(NC(C)C)cn3n2)CC1	5.94
COc1ccc(Oc2cncc(C3CCCN3C(C)=O)n2)cc1 (centres undefined)	0
CCn1nc(C)c(CNC(=O)c2cn(CCC3CCCCN3)nn2)c1C (centres undefined)	7.1
N#Cc1ccc(N2CCN(C(=O)c3cc(C4CC4)[nH]n3)CC2)c(F)c1	4.95
CNS(=O)(=O)c1ccc(C(=O)N2CCCC2c2ccccc2)o1 (centres undefined)	6.4
CC(=O)c1c(F)cccc1N1CCC(CS(N)(=O)=O)CC1	4.17
Cc1ccc(CC(=O)NC(C)C(=O)N2CCS(=O)(=O)CC2)cc1 (centres undefined)	3.7

SMILES	Percent Effect [%]
CCN(C(c1cccnc1)c1ccc2c(c1)CCO2)S(C)(=O)=O (centres undefined)	1.04
CCOCCCC(=O)NCCC(=O)N1CCN(c2ccccn2)CC1	5.32
CCOc1ccc(C(=O)NS(=O)(=O)c2cncc(Br)c2)cc1OC	3.7
c1ncn(CC2CCCCN2Cc2noc(C3CC3)n2)n1 (centres undefined)	3.43
COC(=O)c1ccc2ccn(CC3CCCO3)c(=O)c2c1 (centres undefined)	4.3
CC(C)C(=O)N1CCN(C(=O)CCc2nnc(-c3ccccc3)o2)CC1	3.45
CCNC(c1cccnc1)c1cc(C)cc(C)c1 (centres undefined)	0
NC(=O)C1(Cc2ccccc2-c2ccccc2)CCCN(CC2CC2)C1 (centres undefined)	2.13
CC(C(=O)Nc1cccc(N2CCCCC2)c1)n1cncn1 (centres undefined)	5.42
O=C(C1CC1)N1CCC(c2nc(O)c3c(n2)CCN(C2CCCC2)C3)C1 (centres undefined)	1.06
Cn1cc(CN2CCn3cc(CNC(=O)C4CCC4)nc3C2)cn1	7.29
CN1N=C(C(=O)Nc2cc(F)ccc2OCC2CCCO2)CCC1=O (centres undefined)	1.94
CC(Cn1cccn1)NCc1nc(-c2cccc(Cl)c2)no1 (centres undefined)	3.45
Cn1nc(C2CCN(C(=O)Cc3cccc(F)c3)CC2)c2cccnc21	1.07
O=C(CN1CCCC(O)C1)NC(=O)NCc1cccs1 (centres undefined)	3.19
O=C(Cn1cnnn1)N1CCCCC1Cn1cccn1 (centres undefined)	-3.45
O=C(NCC1CC1)C1=NOC2(CCN(Cc3ccc4c(c3)OCO4)C2)C1 (centres undefined)	0
O=C(NC[C@@H]1CCCN1)c1cc(COc2cccc(C(F)(F)F)c2)[nH]n1	4.21
CO[C@H]1CN(C(=O)c2ccc3oc(C)cc3c2)CC[C@@]12CCCO2	0
